Assay results as given in PubChem BioAssay (Tox21).
Results filed as inconclusive are left out. Active and inactive are the calls of the source. Calls come from the whole dose curve; as a rule, active = well fitted activation curve with a large enough effect in the signal ratio in the repeat runs (not every such curve was filed as active); inconclusive = weak or mixed curves, or effect the other way; inactive = no such curve, though single readings can be large or run the other way; the % refers to the signal ratio.

Each molecule was assayed against Glucocorticoid receptor (Homo sapiens) (UniProt P04150) (assay: qHTS assay to identify small molecule agonists of the glucocorticoid receptor (GR) signaling pathway (AID 720691)). Details: GR-bla HeLa, beta-lactamase reporter ratio, 18 h; series mostly up to 62.4 µM.
Glucocorticoid receptor (Homo sapiens), sequence (P04150 whole entry, looked up): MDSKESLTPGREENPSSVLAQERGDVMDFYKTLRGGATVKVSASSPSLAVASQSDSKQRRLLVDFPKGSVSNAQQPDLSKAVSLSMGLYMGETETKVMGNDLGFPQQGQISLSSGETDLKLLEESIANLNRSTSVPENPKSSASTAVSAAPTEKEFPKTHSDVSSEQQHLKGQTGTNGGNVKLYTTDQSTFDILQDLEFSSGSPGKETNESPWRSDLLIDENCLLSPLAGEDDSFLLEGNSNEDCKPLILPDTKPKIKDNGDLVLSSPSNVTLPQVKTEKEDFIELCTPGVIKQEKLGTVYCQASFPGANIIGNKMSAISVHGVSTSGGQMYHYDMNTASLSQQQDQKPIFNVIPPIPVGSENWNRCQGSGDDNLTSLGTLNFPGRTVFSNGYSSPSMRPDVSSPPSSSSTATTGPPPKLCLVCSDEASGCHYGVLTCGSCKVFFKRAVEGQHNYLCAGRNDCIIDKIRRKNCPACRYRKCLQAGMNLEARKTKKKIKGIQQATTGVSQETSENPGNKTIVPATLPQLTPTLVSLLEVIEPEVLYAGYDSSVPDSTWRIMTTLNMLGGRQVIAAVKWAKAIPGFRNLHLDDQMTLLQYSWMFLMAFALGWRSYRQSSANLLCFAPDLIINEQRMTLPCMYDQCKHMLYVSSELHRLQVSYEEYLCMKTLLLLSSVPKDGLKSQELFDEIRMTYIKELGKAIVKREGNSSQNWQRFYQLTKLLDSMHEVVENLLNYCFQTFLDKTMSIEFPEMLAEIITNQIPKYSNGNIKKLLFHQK
Description: U.S. Tox21 Program National Center for Advancing Translational Sciences [NCATS] NIH Chemical Genomics Center [NCGC] U.S. Environmental Protection Agency [EPA] National Institutes of Environmental Health Sciences [NIEHS] National Toxicology Program [NTP] U.S. Food and Drug Administration [FDA] Tox21 Assay Overview: The Glucocorticoid receptor (GR) is one of the members of the nuclear receptor family of ligand-dependent transcription factors. GR plays a critical role in carbohydrate, protein and lipid metabolisms and programmed cell death. CellSensor GR-bla HeLa cell line (Invitrogen) contains a beta-lactamase reporter gene under the control of the glucocorticoid response element stably integrated into HeLa cells, a cervical cancer cell line that expresses glucocorticoid receptor. The activation of the reporter gene under culture conditions can be detected by fluorescence intensity. This cell line has been used to screen the Tox21 10K compound library and to identify the compounds that activate the GR signaling.
Tox21 Assay Protocol Summary: The GR-bla HeLa cells were dispensed at 1500 cells/6 ul/well in 1536-well black wall/clear bottom plates using a Multidrop Combi (ThermoFisher Scientific, Waltham, MA) dispenser. After the assay plates were incubated at a 37 C/5% CO2 incubator for 4 hours, 23 nL of compounds dissolved in DMSO, positive controls or DMSO only was transferred to the assay plate by a pintool station (Kalypsys, San Diego, CA). The plates were incubated at 37 C for 18 hours. After 1 uL of LiveBLAzerTM B/G FRET substrate was added using a Flying Reagent Dispenser (Aurora Discovery, San Diego, CA), the plates were incubated at room temperature for 2 hours, and fluorescence intensity was measured by an Envision plate reader (PerkinElmer, Shelton, CT).

| Compound | outcome |
| --- | --- |
| CCOc1ccc(C(C)(C)COCc2cccc(Oc3ccccc3)c2)cc1 | inactive |
| CN1C[C@H](CNC(=O)OCc2ccccc2)C[C@@H]2c3cccc4c3c(cn4C)C[C@H]21 | inactive |
| O=C1C(Cl)C(CCl)CN1c1cccc(C(F)(F)F)c1 (stereo not given) | inactive |
| Nc1ccc(N=Nc2ccc(-c3ccc(N=Nc4c(S(=O)(=O)O)cc5cc(S(=O)(=O)O)c(N=Nc6ccccc6)c(O)c5c4N)cc3)cc2)c(N)c1 | inactive |
| COC1=CC(=O)O[C@@H](CCc2ccccc2)C1 | inactive |
| CN1C(=O)NC(=O)C(C)(C2=CCCCC2)C1=O (stereo not given) | inactive |
| NNC(=O)c1cccnc1 | inactive |
| c1ccc(C2CC2)c(OCC2=NCCN2)c1 | inactive |
| O=C(O)COc1ccc(Cl)cc1 | inactive |
| ClCC(Br)CBr (stereo not given) | inactive |
| CCOP(=S)(OCC)SCSCC | inactive |
| COc1nn(C(=O)NS(=O)(=O)c2ccccc2OC(F)(F)F)c(=O)n1C | inactive |
| COCC(C)N(C(=O)CCl)c1c(C)csc1C (stereo not given) | inactive |
| CCCCC(CC)COP(=O)(Oc1ccccc1)Oc1ccccc1 (stereo not given) | inactive |
| II | inactive |
| O=C(CBr)OCc1ccccc1 | inactive |
| O=C(C(Cl)(Cl)Cl)C(Cl)(Cl)Cl | inactive |
| CCCCOC(=O)c1ccccc1C(=O)OCc1ccccc1 | inactive |
| CC(C)(C)c1cc([N+](=O)[O-])cc([N+](=O)[O-])c1O | inactive |
| O=NN1CCNCC1 | inactive |

| Compound | outcome |
| --- | --- |
| O=C(OC1CCCCC1)c1ccccc1C(=O)OC1CCCCC1 | inactive |
| COP(=S)(OC)Oc1ccc([N+](=O)[O-])cc1Cl | inactive |
| CCCC(=O)Cl | inactive |
| COc1ccc(-c2ccccc2)cc1NNC(=O)OC(C)C | inactive |
| CC(C)N(C(=O)COc1nnc(C(F)(F)F)s1)c1ccc(F)cc1 | inactive |
| COC(=O)C(C)N(C(=O)Cc1ccccc1)c1c(C)cccc1C (stereo not given) | inactive |
| CC(=O)NC1CCSC1=O (stereo not given) | inactive |
| O=C(CBr)c1ccccc1 | inactive |
| Clc1cc(Cl)c(Cl)c(Cl)c1 | inactive |
| O=NN1CCCCCC1 | inactive |
| O=S(=O)(O)C(F)(F)C(F)(F)C(F)(F)C(F)(F)F | inactive |
| CN(C)c1ccc(N(C)C)cc1 | inactive |
| Cc1c(F)c(F)c(COC(=O)C2C(/C=C(\Cl)C(F)(F)F)C2(C)C)c(F)c1F (stereo not given) | inactive |
| c1ccc(CN2CCNCC2)cc1 | inactive |
| CCCCNP(N)(N)=S | inactive |
| CN(N=O)c1ccc([N+](=O)[O-])cc1 | inactive |
| C=CC[C@]1(O)CC[C@H]2[C@@H]3CCC4=CC(=O)CCC4=C3C=C[C@@]21C | inactive |
| C=CCCl | inactive |
| CC(C)(Cl)[N+](=O)[O-] | inactive |
| CC1CC(CC2CCC(N)C(C)C2)CCC1N (stereo not given) | inactive |
